Measurements taken from ChEMBL document CHEMBL2218924, “A broad activity screen in support of a chemogenomic map for kinase signalling research and drug discovery” (Biochem J, 2013).

Tests used:
[1] = target: Serine/threonine-protein kinase PLK3 (Homo sapiens) (UniProt Q9H4B4); conditions: at 1 µM
[2] = target: Serine/threonine-protein kinase PLK3 (Homo sapiens) (UniProt Q9H4B4); conditions: at 10 µM
[3] = target: T1, cAMP-dependent protein kinase catalytic subunit PRKX (Homo sapiens) (UniProt P51817); conditions: at 1 µM
T1 sequence (whole entry): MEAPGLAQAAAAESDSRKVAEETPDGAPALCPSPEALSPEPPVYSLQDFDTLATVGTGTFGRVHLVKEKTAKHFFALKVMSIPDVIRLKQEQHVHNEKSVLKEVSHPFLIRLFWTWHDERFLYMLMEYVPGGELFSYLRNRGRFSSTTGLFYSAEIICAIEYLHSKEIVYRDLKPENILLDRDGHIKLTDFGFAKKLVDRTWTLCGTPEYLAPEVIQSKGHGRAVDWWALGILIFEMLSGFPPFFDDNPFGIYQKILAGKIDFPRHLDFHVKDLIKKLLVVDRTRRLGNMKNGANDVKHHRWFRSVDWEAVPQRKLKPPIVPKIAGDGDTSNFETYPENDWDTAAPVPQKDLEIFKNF

[4] = target: T1, cAMP-dependent protein kinase catalytic subunit PRKX (Homo sapiens); conditions: at 10 µM
[5] = target: Protein-tyrosine kinase 2-beta (Homo sapiens) (UniProt Q14289); conditions: at 1 µM
[6] = target: Protein-tyrosine kinase 2-beta (Homo sapiens) (UniProt Q14289); conditions: at 10 µM
[7] = target: Receptor-interacting serine/threonine-protein kinase 2 (Homo sapiens) (UniProt O43353); conditions: at 1 µM
[8] = target: Receptor-interacting serine/threonine-protein kinase 2 (Homo sapiens) (UniProt O43353); conditions: at 10 µM
[9] = target: Rho-associated protein kinase 1 (Homo sapiens) (UniProt Q13464); conditions: at 1 µM
[10] = target: Rho-associated protein kinase 1 (Homo sapiens) (UniProt Q13464); conditions: at 10 µM

Chain of Receptor-interacting serine/threonine-protein kinase 2 (Homo sapiens) (O43353 whole entry): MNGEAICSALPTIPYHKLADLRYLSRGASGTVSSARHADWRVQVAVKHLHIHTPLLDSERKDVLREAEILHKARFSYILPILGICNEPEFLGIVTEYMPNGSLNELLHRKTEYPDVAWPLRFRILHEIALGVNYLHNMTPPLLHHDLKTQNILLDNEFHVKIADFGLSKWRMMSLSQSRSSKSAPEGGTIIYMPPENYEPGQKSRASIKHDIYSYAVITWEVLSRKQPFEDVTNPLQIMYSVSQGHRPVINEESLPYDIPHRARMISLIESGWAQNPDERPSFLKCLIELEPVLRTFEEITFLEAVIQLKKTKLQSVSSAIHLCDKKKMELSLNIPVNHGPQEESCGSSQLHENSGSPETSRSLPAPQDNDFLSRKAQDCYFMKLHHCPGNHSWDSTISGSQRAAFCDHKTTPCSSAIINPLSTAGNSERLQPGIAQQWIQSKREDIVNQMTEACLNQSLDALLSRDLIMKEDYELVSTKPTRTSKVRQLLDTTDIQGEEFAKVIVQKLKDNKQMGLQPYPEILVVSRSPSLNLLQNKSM
Chain of Rho-associated protein kinase 1 (Homo sapiens) (Q13464 2-1354 limits assumed): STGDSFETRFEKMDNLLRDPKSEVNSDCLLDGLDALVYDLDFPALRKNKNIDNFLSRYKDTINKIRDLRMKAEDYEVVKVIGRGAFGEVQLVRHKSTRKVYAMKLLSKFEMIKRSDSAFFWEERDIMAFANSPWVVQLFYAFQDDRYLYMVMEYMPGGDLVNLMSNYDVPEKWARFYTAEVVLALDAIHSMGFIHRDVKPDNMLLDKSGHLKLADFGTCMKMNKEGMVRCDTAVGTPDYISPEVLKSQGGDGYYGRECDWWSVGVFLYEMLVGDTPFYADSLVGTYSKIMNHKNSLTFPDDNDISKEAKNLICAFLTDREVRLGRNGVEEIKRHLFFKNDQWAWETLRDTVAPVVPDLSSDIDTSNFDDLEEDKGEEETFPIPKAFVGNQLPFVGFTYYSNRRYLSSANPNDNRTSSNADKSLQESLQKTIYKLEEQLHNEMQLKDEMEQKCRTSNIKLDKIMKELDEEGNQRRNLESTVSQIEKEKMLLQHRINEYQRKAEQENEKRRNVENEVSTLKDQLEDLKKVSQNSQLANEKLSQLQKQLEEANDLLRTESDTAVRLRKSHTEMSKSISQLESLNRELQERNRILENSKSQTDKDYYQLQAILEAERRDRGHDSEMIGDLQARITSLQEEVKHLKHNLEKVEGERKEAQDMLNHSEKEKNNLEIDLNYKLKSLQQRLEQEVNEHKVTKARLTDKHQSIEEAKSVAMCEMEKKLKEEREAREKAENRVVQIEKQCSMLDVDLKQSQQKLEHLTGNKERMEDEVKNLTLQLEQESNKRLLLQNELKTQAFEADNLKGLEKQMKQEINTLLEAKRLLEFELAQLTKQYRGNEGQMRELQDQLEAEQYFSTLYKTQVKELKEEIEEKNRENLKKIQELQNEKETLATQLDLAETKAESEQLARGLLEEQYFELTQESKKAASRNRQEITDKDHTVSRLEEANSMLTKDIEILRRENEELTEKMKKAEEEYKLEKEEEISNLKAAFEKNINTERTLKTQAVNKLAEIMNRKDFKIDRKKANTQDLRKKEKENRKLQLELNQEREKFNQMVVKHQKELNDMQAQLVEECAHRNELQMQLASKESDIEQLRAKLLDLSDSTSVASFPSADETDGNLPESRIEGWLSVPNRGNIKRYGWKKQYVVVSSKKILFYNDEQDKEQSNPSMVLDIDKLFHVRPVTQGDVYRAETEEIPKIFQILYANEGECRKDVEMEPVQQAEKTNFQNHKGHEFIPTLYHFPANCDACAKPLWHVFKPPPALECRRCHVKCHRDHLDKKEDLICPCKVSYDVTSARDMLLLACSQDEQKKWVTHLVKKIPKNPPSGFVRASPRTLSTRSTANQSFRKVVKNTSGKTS
Chain of Protein-tyrosine kinase 2-beta (Homo sapiens) (Q14289 whole entry, looked up): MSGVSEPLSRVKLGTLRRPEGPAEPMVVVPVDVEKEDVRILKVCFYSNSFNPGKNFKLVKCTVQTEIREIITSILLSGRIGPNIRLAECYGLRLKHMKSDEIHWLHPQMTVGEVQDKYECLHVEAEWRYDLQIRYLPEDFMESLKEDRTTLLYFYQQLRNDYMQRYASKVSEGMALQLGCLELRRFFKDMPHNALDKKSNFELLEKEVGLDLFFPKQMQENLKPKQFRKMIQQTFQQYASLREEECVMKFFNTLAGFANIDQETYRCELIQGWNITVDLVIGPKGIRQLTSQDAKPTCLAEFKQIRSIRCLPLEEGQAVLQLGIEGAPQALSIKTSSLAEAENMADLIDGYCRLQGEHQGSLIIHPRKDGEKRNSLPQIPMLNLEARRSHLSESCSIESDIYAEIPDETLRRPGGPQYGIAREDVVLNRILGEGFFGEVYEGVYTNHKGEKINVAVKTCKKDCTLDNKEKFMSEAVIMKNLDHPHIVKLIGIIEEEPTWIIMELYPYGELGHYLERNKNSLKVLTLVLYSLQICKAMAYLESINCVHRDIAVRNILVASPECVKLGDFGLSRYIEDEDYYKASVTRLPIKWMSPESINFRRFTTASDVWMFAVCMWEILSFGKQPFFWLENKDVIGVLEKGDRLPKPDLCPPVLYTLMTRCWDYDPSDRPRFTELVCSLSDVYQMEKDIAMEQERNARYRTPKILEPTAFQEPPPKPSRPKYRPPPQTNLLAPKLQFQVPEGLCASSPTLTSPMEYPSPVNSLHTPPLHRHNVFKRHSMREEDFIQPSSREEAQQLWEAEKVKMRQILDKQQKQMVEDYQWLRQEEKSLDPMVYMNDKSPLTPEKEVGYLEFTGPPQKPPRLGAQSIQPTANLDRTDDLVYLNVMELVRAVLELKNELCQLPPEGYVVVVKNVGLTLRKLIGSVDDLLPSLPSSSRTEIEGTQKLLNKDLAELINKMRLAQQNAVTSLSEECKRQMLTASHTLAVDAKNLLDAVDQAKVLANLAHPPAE
Chain of Serine/threonine-protein kinase PLK3 (Homo sapiens) (Q9H4B4 whole entry, looked up): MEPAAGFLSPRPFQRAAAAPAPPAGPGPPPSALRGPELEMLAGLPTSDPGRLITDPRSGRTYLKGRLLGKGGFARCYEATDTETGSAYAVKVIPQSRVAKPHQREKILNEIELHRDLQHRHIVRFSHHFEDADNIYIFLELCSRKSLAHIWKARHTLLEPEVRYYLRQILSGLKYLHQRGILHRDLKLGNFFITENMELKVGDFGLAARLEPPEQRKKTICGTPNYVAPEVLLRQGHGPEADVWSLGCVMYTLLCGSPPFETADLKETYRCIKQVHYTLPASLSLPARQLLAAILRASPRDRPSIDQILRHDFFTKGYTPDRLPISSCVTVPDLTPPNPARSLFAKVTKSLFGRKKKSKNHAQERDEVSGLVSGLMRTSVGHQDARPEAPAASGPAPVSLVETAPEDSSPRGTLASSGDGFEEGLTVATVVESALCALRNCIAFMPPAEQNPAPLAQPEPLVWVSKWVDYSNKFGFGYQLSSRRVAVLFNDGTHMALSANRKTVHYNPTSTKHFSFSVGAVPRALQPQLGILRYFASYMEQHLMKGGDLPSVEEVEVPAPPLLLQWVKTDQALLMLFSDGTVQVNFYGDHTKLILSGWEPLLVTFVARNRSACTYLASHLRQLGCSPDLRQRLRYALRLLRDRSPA

SMILES | residual activity [1] | residual activity [2] [%] | residual activity [3] [%] | residual activity [4] [%] | residual activity [5] [%] | residual activity [6] [%] | residual activity [7] [%] | residual activity [8] [%] | residual activity [9] [%] | residual activity [10] [%]
O=c1cc(-c2cccc3c2Sc2ccccc2S3)oc(N2CCOCC2)c1 | 107% (inactive) | 95 | 95 | 72 | 91 | 112 | 94 | 96 | 102 | 96
O=c1c2ccccc2[nH]c(=S)n1CCN1CCC(=C(c2ccc(F)cc2)c2ccc(F)cc2)CC1 | 98% (inactive) | 89 | 87 | 52 | 136 | 91 | 100 | 101 | 114 | 127
COc1cccc(-c2cc(=O)c3ccccc3o2)c1N | 111% (inactive) | – | 90 | 33 | 106 | 112 | 92 | 106 | 117 | 100
Cn1cc(/C=C2\C(=O)Nc3ccc(S(N)(=O)=O)cc32)c2ccccc21 | 100% (inactive) | 99 | 88 | 59 | 22 | 5 | 52 | 51 | 92 | 87
Cc1ccc(NC2=CC(=O)c3sc(C)nc3C2=O)cc1 | 97% (inactive) | 91 | 102 | 97 | 108 | 102 | 81 | 89 | 117 | 102
Oc1c2ccccc2c2c3c(cccc13)N=N2 | 94% (inactive) | 82 | 86 | 70 | 68 | 23 | 70 | 52 | – | 95
CC(=O)c1ccc(N2CCOCC2)cc1O | 90% (inactive) | 92 | 106 | 95 | – | 103 | 95 | 81 | – | –
O=C1Nc2ccccc2/C1=C1/Nc2ccccc2/C1=N\OCCC(O)CO (centres undefined) | – | – | 66 | 41 | 7 | 2 | 58 | 50 | 114 | 98
CC#CC(=O)Nc1cc2c(Nc3ccc(F)c(Cl)c3)ncnc2cn1 | 96% (inactive) | 82 | 100 | 93 | 120 | – | 82 | 60 | 99 | 116
CC(C)n1cnc2/c(=N/c3cccc(Cl)c3)nc(NCCO)[nH]c21 | 93% (inactive) | 57 | 82 | 65 | 56 | 18 | 77 | 68 | 113 | 82
COc1cc2ncc(-c3ccccc3)nc2cc1OC | 95% (inactive) | 93 | 88 | 76 | – | 76 | – | 58 | – | –
Nc1ccc2ncnc(NCCc3ccc(Oc4ccccc4)cc3)c2c1 | 102% (inactive) | 96 | 109 | 58 | 88 | 72 | 102 | 88 | 106 | 100
Nc1cccc(-c2cc3c(Oc4cccc(O)c4)ncnc3[nH]2)c1 | 99% (inactive) | 74 | 85 | 70 | 25 | 5 | 18 | 11 | – | 97
C[C@@H](N)[C@H]1CC[C@H](C(=O)Nc2ccncc2)CC1 | 108% (inactive) | 96 | 72 | 24 | – | – | 96 | – | 77 | 31
O=C1Nc2ccc(Br)cc2/C1=C\c1cc2c([nH]1)CCCC2 | – | – | 113 | 102 | 75 | 49 | – | – | 119 | 116
CCN(CC)C(=O)c1ccc(Nc2nc(OCC3CCCCC3)c3nc[nH]c3n2)cc1 | 101% (inactive) | – | 101 | 23 | 22 | 0 | 74 | 41 | – | 23
Cc1ccc(S(=O)(=O)/C=C/C#N)cc1 | 103% (inactive) | 97 | 91 | 101 | 102 | 104 | 88 | 88 | 119 | 106
O=C1c2ccccc2-[n+]2ccc3c([nH]c4ccccc43)c21 | 98% (inactive) | 91 | 92 | 53 | 101 | 97 | 90 | 88 | 126 | 115
CCN(CC)CCCCN1c2ccccc2Oc2ccc(Cl)cc21 | 101% (inactive) | 99 | 109 | 101 | 131 | 115 | 105 | 85 | 113 | 121

SMILES | residual activity [1] | residual activity [2] [%] | residual activity [3] [%] | residual activity [4] [%] | residual activity [5] [%] | residual activity [6] [%] | residual activity [7] [%] | residual activity [8] [%] | residual activity [9] [%] | residual activity [10] [%]
O=[N+]([O-])c1ccc(-c2nc(-c3ccc(F)cc3)c(-c3ccncc3)[nH]2)cc1 | – | 108 | 132 | 26 | 114 | 105 | 19 | 25 | 122 | 118
COc1ccc(S(=O)(=O)N(CCO)c2ccccc2CN(C)C/C=C/c2ccc(Cl)cc2)cc1 | 87% (inactive) | 96 | 88 | 51 | 109 | 96 | 92 | 91 | 134 | 124
Oc1ccc(Nc2nc(-c3ccc(Cl)cc3)cs2)cc1 | 100% (inactive) | 94 | 78 | 118 | 109 | 106 | 107 | 89 | 122 | 121
N#CC(C#N)=C(N)/C(C#N)=C/c1ccc(O)cc1 | 79% (inactive) | 27 | 99 | 100 | 129 | 94 | – | 64 | – | –
COc1cc2ncnc(Nc3ccc(NC(=O)c4ccccc4)cc3)c2cc1OC | 102% (inactive) | 97 | – | 91 | 134 | 75 | 110 | 77 | – | –
COc1ccc(CNc2nc(N(CCO)CCO)nc3c2ncn3C(C)C)cc1 | 97% (inactive) | 95 | 95 | 101 | 83 | 85 | 83 | 78 | 121 | 109
c1ccc(-c2n[nH]c3c2oc2ccccc23)cc1 | 100% (inactive) | 90 | 88 | 94 | – | – | 97 | 64 | 114 | 126
c1ccc2c(-c3ccncc3)c[nH]c2c1 | 91% (inactive) | 94 | 48 | 16 | – | 93 | 87 | 59 | – | 78
c1ccc(-c2n[nH]cc2-c2ccnc3ccccc23)nc1 | 99% (inactive) | 94 | 96 | 94 | 109 | 96 | 29 | 16 | – | 127
CO[C@H]1C[C@@H]2CC[C@@H](C)[C@@](O)(O2)C(=O)C(=O)N2CCCC[C@H]2C(=O)O[C@H]([C@H](C)C[C@@H]2CC[C@@H](O)[C@H](OC)C2)CC(=O)[C@H](C)/C=C(\C)[C@@H](O)[C@@H](OC)C(=O)[C@H](C)C[C@H](C)/C=C/C=C/C=C/1C | 93% (inactive) | 94 | 98 | 94 | 119 | 99 | 84 | 84 | 127 | 140
Cn1nc2c3c(cccc31)C(=O)c1ccccc1-2 | 100% (inactive) | 90 | 72 | 86 | 106 | 76 | 89 | 89 | – | 97
Nc1nc(Nc2ccc(S(N)(=O)=O)cc2)nn1C(=S)Nc1c(F)cccc1F | 90% (inactive) | 91 | 44 | 7 | 4 | 1 | 16 | 29 | 6 | 1
N#Cc1cnc2cnc(NCc3cccnc3)cc2c1Nc1ccc(F)c(Cl)c1 | – | 96 | 95 | 87 | 66 | 45 | 100 | 96 | 37 | 19
Oc1ccc(-c2nc(-c3ccc(F)cc3)c(-c3ccncc3)[nH]2)cc1 | 109% (inactive) | 90 | – | – | 111 | 86 | 24 | 14 | 117 | 100
CO[C@@H]1[C@H](N(C)C(=O)c2ccccc2)C[C@H]2O[C@]1(C)n1c3ccccc3c3c4c(c5c6ccccc6n2c5c31)C(=O)NC4 | 95% (inactive) | 92 | 24 | 12 | 16 | 10 | 88 | 70 | 110 | 115
Cc1cccc(-c2[nH]c(C(C)(C)C)nc2-c2ccc3c(c2)OCO3)n1 | 98% (inactive) | 88 | – | – | – | 103 | 59 | 21 | – | –
Cc1cc(Nc2nc(-c3ccccc3)nc3ccccc23)n[nH]1 | – | – | 81 | 38 | 20 | 4 | – | 63 | 120 | 94
Ic1cccc(CSc2nnc(-c3ccncc3)o2)c1 | 87% (inactive) | 94 | 57 | 71 | 103 | 101 | 82 | 78 | 113 | 98
